Assay results from PubChem BioAssay (EPA / NIEHS).
Active and inactive are the calls of the source. Rule for the calls: active = hit-call score of the fitted dose curve at least 0.9, where 1 is the maximum; inactive = score below 0.9.

Assay: ATG_TGFb_CIS: Attagene CIS-FACTORIAL HepG2 Assay for human Transforming Growth Factor (TGF) (AID 2282967)
Conditions: HepG2 Attagene CIS TGFb reporter, mRNA transcription; actives raise or lower the signal
Experimental: ATG_CIS is a cell-based, multiplexed-readout assay that uses HepG2, a human liver cell line, with measurements taken at 24 hours after chemical dosing in a 24-well plate.ATG_TGFb_CIS is one of 52 assay component(s) measured or calculated from the ATG_CIS assay. It is designed to make measurements of mRNA induction, a form of inducible reporter, as detected with fluorescence intensity signals by Reverse transcription polymerase chain reaction (RT-PCR) and Capillary electrophoresis technology.Data from the assay component ATG_TGFb_CIS was analyzed into 1 assay endpoint. This assay endpoint, ATG_TGFb_CIS, was analyzed with bidirectional fitting relative to DMSO as the negative control and baseline of activity. Using a type of inducible reporter, measures of mRNA for gain or loss-of-signal activity can be used to understand the reporter gene at the transcription factor-level as they relate to the gene TGFB1. Furthermore, this assay endpoint can be referred to as a primary readout, because this assay has produced multiple assay endpoints where this one serves a reporter gene function. To generalize the intended target to other relatable targets, this assay endpoint is annotated to the growth factor intended target family, where the subfamily is transforming growth factor beta.
Human liver HepG2 cells are transiently transfected with multiple reporter transcription units (MRTUs) in 6-well plates using FuGene 6 reagent (Roche; 3 ml FuGene/1 mg DNA). The MRTU constructs are regulated by a cis-regulating element (promoter). […] A major difference between the CIS and TRANS system is that in CIS activities of endogenous TFs are measured, whereas the TRANS assay evaluates changes in activities of exogenous, chimeric NR-Gal4 proteins. […] At the end of 24 hour incubation, total RNA was isolated using TriZol reagent (Invitrogen). The isolated RNA is then reverse-transcribed using oligo(dT) primer and Mo-MLV reverse transcriptase (Invitrogen) with DNAse I (Ambion) treatment for 30 min. The one-tenth of the produced cDNA was amplified by PCR using Taq DNA polymerase (Invitrogen) and two reporter sequence-specific primers. The PCR products were fluorescently labeled by primer extension with 6-arboxyfluorescein (6-FAM) 5'-labeled reporter sequence-specific primer (2 min at 95 C, 20 s at 68 C and 10 min at 72 C) and these products were digested with 5U of HpaI (New England Biolabs) for 2h at 37 C. The fragments were purified using Qiaquick PCR columns (Qiagen), analyzed on an ABI 3130xL genetic analyzer (Applied Biosystems) with peak positions identified by using a set of X-rhodamine (ROX)-labeled MapMarker1000 molecular weight standards (BioVentures). The raw capillary electrophoresis data was processed using Attagraph software (Attagene).

SMILES	outcome	AC50
CCC(=O)OCc1ccccc1	inactive	–
CC(CC(C)(C)C)CC(C)(C)CC(C)(C)C (stereo not given)	inactive	–
C=C(C)C1CCC(C)CC1O (stereo not given)	inactive	–
CO[Si](C)(OC)c1ccccc1	inactive	–
COc1cc2ncnc(Nc3cccc(Cl)c3)c2cc1OC	inactive	–
COCCOCCOCCOCCOCCO	inactive	–
Clc1nc(C(Cl)(Cl)Cl)c(Cl)c(Cl)c1Cl	–	62.2 µM (active)
O=C(Nc1ccccc1)c1cc([N+](=O)[O-])ccc1Cl	inactive	–
COC(C(=O)O)c1ccccc1 (stereo not given)	inactive	–
CCCC[n+]1ccccc1	inactive	–
Cc1ccc(C=O)s1	inactive	–
O=[N+]([O-])c1ccc(C=Cc2ccc([N+](=O)[O-])cc2S(=O)(=O)O)c(S(=O)(=O)O)c1	inactive	–
O=c1[nH]nnc2ccccc12	inactive	–
CCCCOCCOCCOCCOCCO	inactive	–
CC(C)C[C@H]1C(=O)N2CCC[C@H]2[C@]2(O)O[C@](NC(=O)[C@@H]3C=C4c5cccc6[nH]c(Br)c(c56)C[C@H]4N(C)C3)(C(C)C)C(=O)N12	inactive	–
CC(C#N)(CCC(=O)O)N=NC(C)(C#N)CCC(=O)O (stereo not given)	inactive	–
C=C[C@@H](C)CCC=C(C)C	inactive	–
NC(=O)Nc1ccc(Cl)cc1	inactive	–
CCn1c2ccccc2c2cc(N)ccc21	inactive	–
OC1OC[C@@H](O)[C@H](O)[C@H]1O (stereo not given in full)	inactive	–

SMILES	outcome	AC50
CC(=O)OCc1ccc2c(c1)OCO2	inactive	–
CC(C)(Oc1ccc(CCNC(=O)c2ccc(Cl)cc2)cc1)C(=O)O	inactive	–
CCCCCCC#CC(=O)OC	inactive	–
Cc1cccc(C)c1C	inactive	–
CC(C)(C)c1n[nH]c(=S)n(N)c1=O	inactive	–
O=C1CCc2ccccc2O1	inactive	–
CCOc1ccccc1OCC	inactive	–
CCN(CC)CCOC(=O)c1ccc(N)cc1	inactive	–
C=CC[N+](C)(C)CC=C	inactive	–
CN(C)CCCN	inactive	–
CC1=CCC(O)(C(C)C)CC1 (stereo not given)	inactive	–
CCCCCCCCCCCCCCCC(=O)O	inactive	–
C=C(C)[C@@H]1CCC2=CC(=O)C[C@@H](C)[C@]2(C)C1	–	152 µM (active)
O=C1NC(=O)c2ccccc21	inactive	–
Nc1cc([N+](=O)[O-])ccc1O	inactive	–
CC(C)CCCCCCCOC(=O)c1ccc(C(=O)OCCCCCCCC(C)C)c(C(=O)OCCCCCCCC(C)C)c1	inactive	–
CCCc1ccccc1O	inactive	–
O=C[C@H](O)[C@H](O)[C@H](O)CO	inactive	–
CCC(=O)OCCC(C)CCC=C(C)C (stereo not given)	inactive	–
Clc1cccc(Cl)n1	inactive	–
